According to PubChem BioAssay:
Activity calls are given as the source filed them.

Experiments:
[1] = small molecules captured by biotinylated probe aFSTL3 – biochemical, small-molecule microarray, fluorescence 635/667, stem cell growth factor project, primary screen (AID 1064); conditions: higher = more signal;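 further: measures binding of the biotinylated anti-FSTL3 antibody to printed compounds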
[2] = binders from COS7 lysate, DM2A8 probe, primary screen, torsin A project, cell lysate, small-molecule microarray, fluorescence 635/667 (AID 1065); conditions: higher = more signal, COS7 lysate expressing mutant human TOR1A
[3] = small molecules captured by biotinylated probe aFGF2 – biochemical, small-molecule microarray, fluorescence 635/667, stem cell growth factor project, primary screen (AID 1067); conditions: higher = more signal;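 further: measures binding of biotinylated aFGF2 protein to printed compounds on slides; z-score merges feature fluorescence and signal-to-noise across triplicate slides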
[4] = small molecules captured by biotinylated probe aFGF10 – biochemical, small-molecule microarray, fluorescence 635/667, stem cell growth factor project, primary screen (AID 1071); conditions: higher = more signal;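 further: score merges 667 nm spot intensity and signal to noise from triplicate slides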
[5] = target: Neurogenic locus notch homolog protein 2 (Homo sapiens) (UniProt Q04721); test: small molecules binding Notch2 protein – biochemical, small-molecule microarray, 635 nm fluorescence, stem cell growth factors, primary screen (AID 1073); conditions: higher = more signal
[6] = target: Pro-neuregulin-1, membrane-bound isoform (Homo sapiens) (UniProt Q02297); test: small molecules binding neuregulin-1 protein – biochemical, small-molecule microarray, fluorescence 635/667, psychiatric disease protein project, primary screen (AID 1075); conditions: NRG1 binding, 635 nm fluorescence, higher = more signal;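 further: score combines 667 nm spot fluorescence with signal to noise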
[7] = tested on: Neuregulin-1 EGF-like domain; test: small molecules binding NRG1 EGF domain – biochemical, small-molecule microarray, 635 nm fluorescence, primary screen (AID 1081); conditions: higher = more signal;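 further: binding of the protein to compounds printed on small-molecule microarray slides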
[8] = FRG1 expression reporter modulators in myotubes – cell-based, C2C12 myotubes, firefly/Renilla luciferase, luminescence, FRG1 inhibition for FSHD, primary screen (AID 1084); conditions: FRG1 promoter luciferase, higher = more signal, called active from +8 up or from −8 down
[9] = small molecules captured by biotinylated probe aFST – biochemical, small-molecule microarray, fluorescence 635/667, stem cell growth factor project, primary screen (AID 1086); conditions: higher = more signal;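 further: score merges 667 nm fluorescence with signal-to-noise of each printed compound spot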
[10] = binders of probe aHhip on microarray, primary screen, stem cell growth factor project, biochemical, small-molecule microarray, fluorescence 635/667 (AID 1087); conditions: higher = more signal;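 further: score merges spot fluorescence at 667nm with spot signal to noise ratio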
[11] = tested on: PRMT1 (protein arginine N-methyltransferase 1); test: small molecules binding arginine methyltransferase PRMT1 – biochemical, small-molecule microarray, 635 nm fluorescence, primary screen (AID 1088); conditions: higher = more signal;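 further: binding of Prmt1 protein to compounds spotted on small-molecule microarray slides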
[12] = growth effects on S. cerevisiae YJM789 – YJM789 clinical isolate, OD600, 24 h, basal, primary screen (AID 1089); conditions: higher = more signal, called active from +8 up or from −8 down;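 further: growth of clinical yeast isolate S. cerevisiae YJM 789 seeded 1000 cells per well; test concentration not given here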
[13] = S. pombe growth modifiers, basal conditions – strain 972, OD600, 24 h, no modulator, primary screen (AID 1090);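 further: basal condition with compound alone and no growth modifier present; test concentration not given here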; conditions: S. pombe 972 growth, higher = more signal, called active from +8 up or from −8 down
[14] = budding yeast growth modifiers under rapamycin – strain BY4716, OD600, 96 h, primary screen (AID 1091); further: test concentration not given here; conditions: S. cerevisiae BY4716 + rapamycin, higher = more signal, called active from +8 up or from −8 down
[15] = target: Torsin-1A-interacting protein 2 (Homo sapiens) (UniProt Q8NFQ8); test: small molecules binding lysate-expressed LULL1 – cell lysate, human LULL1 lysate, 635/667 nm fluorescence, primary screen (AID 1092); conditions: small-molecule microarray, hLULL1 lysate binding, 635 nm fluorescence; higher = more signal;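 further: probe is lysate of COS7 cells overexpressing human LULL1; score merges per-feature 667 nm fluorescence with signal-to-noise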
[16] = optical density change of DRC41 E. coli – strain DRC41, OD650, 24 h, E. coli filamentation project, primary screen (AID 1093);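 further: MC1000 strain lacking acrAB efflux and sulA so SOS filamentation is blocked; test concentration not given here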; conditions: E. coli DRC41 growth, higher = more signal, called active from +8 up or from −8 down
[17] = probe aLefty2 binding to arrayed compounds – biochemical, biotinylated probe, 635/667 nm fluorescence, primary screen (AID 1094); conditions: small-molecule microarray, higher = more signal;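 further: score merges spot fluorescence near 667 nm with spot signal-to-noise ratio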
[18] = tested on: Noggin (protein binding on small-molecule microarray); test: small molecules binding Noggin protein – biochemical, 635/667 nm fluorescence, primary screen (AID 1095); conditions: 635 nm fluorescence, higher = more signal;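 further: score merges 667 nm feature fluorescence with signal to noise over triplicate slides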
[19] = target: Neurogenic locus notch homolog protein 3 (Homo sapiens) (UniProt Q9UM47); test: small molecules binding NOTCH3 protein – biochemical, 635/667 nm fluorescence, primary screen (AID 1096); conditions: small-molecule microarray, 635 nm fluorescence, higher = more signal
[20] = probe aEGFR binding to arrayed compounds – biochemical, biotinylated probe, 635/667 nm fluorescence, primary screen (AID 1097); conditions: small-molecule microarray, higher = more signal;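 further: probe is a biotinylated anti-EGFR antibody binding compounds printed on slides; score combines fluorescence near 667 nm and signal to noise of each spot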

Chain of Neurogenic locus notch homolog protein 3 (Homo sapiens) (Q9UM47 whole entry, looked up): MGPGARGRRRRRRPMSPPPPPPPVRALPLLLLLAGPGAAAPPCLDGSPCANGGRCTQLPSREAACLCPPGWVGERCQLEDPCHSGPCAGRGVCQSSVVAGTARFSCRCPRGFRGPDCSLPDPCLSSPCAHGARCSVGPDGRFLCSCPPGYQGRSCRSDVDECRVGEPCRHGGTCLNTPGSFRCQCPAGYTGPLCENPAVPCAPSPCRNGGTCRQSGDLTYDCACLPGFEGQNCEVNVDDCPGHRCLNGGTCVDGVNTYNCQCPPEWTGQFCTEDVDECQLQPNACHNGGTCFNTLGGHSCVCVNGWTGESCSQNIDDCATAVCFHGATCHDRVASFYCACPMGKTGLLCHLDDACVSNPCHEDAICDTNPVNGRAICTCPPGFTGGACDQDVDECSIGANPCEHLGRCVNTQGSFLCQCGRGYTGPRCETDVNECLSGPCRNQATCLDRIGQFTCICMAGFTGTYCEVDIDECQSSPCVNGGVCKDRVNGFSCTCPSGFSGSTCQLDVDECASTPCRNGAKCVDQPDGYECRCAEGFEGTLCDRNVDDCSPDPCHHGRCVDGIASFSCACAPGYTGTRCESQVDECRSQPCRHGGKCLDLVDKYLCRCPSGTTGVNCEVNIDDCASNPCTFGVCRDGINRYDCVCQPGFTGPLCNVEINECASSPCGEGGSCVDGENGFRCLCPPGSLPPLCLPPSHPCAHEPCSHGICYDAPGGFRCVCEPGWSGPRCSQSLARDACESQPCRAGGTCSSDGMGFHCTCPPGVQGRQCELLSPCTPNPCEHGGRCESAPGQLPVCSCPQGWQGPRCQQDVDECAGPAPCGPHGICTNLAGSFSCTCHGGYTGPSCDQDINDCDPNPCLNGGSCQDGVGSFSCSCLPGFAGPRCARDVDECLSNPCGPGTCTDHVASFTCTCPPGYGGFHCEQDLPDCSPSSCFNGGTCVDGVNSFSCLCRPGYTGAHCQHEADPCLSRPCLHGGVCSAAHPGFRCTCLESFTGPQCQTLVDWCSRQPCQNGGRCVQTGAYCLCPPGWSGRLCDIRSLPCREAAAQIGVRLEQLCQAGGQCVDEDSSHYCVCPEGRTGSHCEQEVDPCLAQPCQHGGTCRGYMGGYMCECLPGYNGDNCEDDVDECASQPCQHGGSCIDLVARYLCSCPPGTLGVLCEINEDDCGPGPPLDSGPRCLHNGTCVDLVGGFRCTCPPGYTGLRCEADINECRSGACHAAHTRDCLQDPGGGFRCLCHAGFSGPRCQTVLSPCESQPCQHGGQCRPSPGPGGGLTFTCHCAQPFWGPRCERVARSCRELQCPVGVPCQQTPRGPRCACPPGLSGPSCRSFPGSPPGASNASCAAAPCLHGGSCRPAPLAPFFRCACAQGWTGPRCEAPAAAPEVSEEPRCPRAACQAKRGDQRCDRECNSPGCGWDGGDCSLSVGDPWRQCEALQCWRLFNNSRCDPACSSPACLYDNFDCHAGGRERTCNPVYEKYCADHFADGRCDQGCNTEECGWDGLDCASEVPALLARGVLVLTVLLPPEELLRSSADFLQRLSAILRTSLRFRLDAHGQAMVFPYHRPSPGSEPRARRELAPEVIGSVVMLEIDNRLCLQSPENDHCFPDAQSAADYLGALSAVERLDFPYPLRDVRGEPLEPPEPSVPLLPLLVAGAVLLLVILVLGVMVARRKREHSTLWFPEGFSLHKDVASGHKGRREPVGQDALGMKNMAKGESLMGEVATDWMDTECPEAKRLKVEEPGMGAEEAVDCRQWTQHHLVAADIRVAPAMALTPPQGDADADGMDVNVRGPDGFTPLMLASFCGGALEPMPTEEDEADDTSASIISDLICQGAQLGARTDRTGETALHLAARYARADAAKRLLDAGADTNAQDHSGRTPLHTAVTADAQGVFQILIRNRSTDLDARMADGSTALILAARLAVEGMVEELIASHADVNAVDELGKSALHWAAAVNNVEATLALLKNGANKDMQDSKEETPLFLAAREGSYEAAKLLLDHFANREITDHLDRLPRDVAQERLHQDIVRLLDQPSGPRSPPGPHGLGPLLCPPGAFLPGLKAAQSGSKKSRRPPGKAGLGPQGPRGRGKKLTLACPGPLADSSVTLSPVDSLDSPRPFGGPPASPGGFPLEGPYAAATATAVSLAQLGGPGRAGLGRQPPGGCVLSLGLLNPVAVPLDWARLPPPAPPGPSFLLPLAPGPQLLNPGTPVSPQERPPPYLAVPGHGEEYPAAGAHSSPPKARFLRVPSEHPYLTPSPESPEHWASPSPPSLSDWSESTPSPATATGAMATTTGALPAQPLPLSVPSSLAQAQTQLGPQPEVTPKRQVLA
Chain of Neurogenic locus notch homolog protein 2 (Homo sapiens) (Q04721 whole entry, looked up, canonical isoform): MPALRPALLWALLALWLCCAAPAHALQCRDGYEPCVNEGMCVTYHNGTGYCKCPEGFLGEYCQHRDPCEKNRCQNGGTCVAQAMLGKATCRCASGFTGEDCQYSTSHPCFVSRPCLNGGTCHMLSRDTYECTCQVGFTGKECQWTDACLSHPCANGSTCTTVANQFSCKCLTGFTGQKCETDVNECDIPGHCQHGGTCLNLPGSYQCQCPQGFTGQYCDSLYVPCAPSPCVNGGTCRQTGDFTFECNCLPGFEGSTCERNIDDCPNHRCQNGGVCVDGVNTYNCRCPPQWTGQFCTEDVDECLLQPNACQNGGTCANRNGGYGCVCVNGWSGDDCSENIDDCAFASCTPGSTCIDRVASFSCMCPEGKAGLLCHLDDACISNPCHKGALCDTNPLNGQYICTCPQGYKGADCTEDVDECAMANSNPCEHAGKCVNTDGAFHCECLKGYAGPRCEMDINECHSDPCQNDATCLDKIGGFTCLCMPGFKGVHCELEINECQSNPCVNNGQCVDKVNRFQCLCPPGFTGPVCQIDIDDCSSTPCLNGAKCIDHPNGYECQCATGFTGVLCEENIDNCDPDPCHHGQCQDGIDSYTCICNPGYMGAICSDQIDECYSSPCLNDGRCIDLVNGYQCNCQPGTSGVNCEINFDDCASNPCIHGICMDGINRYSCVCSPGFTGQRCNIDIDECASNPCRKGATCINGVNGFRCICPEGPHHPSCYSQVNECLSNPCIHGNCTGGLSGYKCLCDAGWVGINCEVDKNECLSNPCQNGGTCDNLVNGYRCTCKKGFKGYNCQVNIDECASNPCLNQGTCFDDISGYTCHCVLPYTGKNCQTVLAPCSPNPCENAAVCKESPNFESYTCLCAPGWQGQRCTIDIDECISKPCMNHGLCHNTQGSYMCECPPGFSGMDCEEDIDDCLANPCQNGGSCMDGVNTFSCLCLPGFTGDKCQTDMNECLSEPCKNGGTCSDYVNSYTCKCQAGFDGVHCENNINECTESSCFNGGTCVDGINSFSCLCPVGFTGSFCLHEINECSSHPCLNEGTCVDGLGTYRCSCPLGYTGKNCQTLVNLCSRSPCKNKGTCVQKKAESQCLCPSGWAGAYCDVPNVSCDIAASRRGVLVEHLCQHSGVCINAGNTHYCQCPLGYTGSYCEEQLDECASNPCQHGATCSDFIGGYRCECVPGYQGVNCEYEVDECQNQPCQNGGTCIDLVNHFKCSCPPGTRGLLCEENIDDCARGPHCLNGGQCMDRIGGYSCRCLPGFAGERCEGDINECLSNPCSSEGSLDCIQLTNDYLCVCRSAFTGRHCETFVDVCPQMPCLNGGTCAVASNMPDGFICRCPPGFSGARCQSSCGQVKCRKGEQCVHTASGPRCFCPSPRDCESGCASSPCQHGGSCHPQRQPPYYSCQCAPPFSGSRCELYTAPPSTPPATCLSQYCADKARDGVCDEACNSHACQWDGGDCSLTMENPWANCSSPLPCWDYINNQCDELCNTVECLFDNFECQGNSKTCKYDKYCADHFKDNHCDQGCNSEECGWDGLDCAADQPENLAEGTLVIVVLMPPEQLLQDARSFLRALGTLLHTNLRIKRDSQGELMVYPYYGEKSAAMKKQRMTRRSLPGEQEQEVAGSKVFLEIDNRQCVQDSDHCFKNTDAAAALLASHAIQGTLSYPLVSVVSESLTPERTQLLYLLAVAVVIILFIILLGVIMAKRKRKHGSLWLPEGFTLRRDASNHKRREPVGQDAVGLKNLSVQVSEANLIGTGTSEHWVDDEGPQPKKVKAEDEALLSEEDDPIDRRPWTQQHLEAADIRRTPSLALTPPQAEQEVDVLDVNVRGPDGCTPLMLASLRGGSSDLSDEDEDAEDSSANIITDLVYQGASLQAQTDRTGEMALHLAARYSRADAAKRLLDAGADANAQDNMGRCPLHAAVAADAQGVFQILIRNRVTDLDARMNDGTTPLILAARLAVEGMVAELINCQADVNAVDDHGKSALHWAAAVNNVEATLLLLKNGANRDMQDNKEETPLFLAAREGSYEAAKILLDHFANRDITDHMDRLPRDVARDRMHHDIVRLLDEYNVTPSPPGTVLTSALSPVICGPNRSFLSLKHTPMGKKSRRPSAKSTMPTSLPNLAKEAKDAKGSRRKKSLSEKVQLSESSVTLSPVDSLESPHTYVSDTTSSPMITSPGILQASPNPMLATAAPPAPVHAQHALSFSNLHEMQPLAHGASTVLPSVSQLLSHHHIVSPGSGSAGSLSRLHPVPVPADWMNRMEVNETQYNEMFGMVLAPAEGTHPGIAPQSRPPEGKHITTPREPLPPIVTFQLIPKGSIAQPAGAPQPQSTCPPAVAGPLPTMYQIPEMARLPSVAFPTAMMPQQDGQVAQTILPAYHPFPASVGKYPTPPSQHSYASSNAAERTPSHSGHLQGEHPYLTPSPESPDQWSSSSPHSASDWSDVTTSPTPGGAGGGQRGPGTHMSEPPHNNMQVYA

SMILES	composite z-score [1]	composite z-score [2]	composite z-score [3]	composite z-score [4]	composite z-score [5]	composite z-score [6]	composite z-score [7]	z-score [8]	composite z-score [9]	composite z-score [10]	composite z-score [11]	z-score [12]	z-score [13]	z-score [14]	composite z-score [15]	z-score [16]	composite z-score [17]	composite z-score [18]	composite z-score [19]	composite z-score [20]
C=CC[C@@]1(C(=O)N2CCCCC2)N=C(c2ccc(OCCCO)cc2)O[C@@H]1c1ccccc1	1	0.651	0.0336	0.307	0.201	1.56	1.19	-1.21 (inactive)	0.688	0.595	1.56	-2.83 (inactive)	-5.65 (inactive)	-1.18 (inactive)	3.06	0.868 (inactive)	0.361	1.14	0.5	0.0222
COc1ccc([Si](C)(C)[C@@H]2[C@@H](CC(=O)N3CCC[C@H]3CO)O[C@]3(C(=O)N(Cc4ccc(N5C(=O)c6cccc7cccc5c67)cc4)c4ccccc43)[C@H]2C)cc1	-0.629	0.847	-0.0563	0.995	0.733	1.5	0.976	-1.5 (inactive)	0.622	-0.216	1.54	0.035 (inactive)	0.378 (inactive)	0.922 (inactive)	3.07	1.84 (inactive)	-0.238	1.41	1.08	-0.129
CO[C@H]1O[C@H](CO)[C@@H](OC(=O)Nc2ccc(C(F)(F)F)cc2)[C@H](OC(=O)Nc2ccc3c(c2)OCO3)[C@H]1OC(=O)Nc1ccc2c(c1)OCO2	0.303	1.15	0.0557	0.794	1.41	1.6	1.3	6.45 (inactive)	0.557	0.176	1.54	0.724 (inactive)	0.908 (inactive)	14.9 (active)	3.03	-0.298 (inactive)	0.0631	0.293	1.11	0.104
O=C1OC[C@@H](c2ccccc2)N2CC(/C=C/c3ccccc3)=CC12 (stereo not given in full)	0.528	-0.477	-0.222	-0.77	-1.18	-0.586	0.219	-0.639 (inactive)	-1.31	-0.268	-1.07	0.0482 (inactive)	-1.27 (inactive)	0.321 (inactive)	-0.79	0.701 (inactive)	-0.158	-1.37	-0.0841	-0.425
COc1ccc(C(O)C2C=CC3C(=O)N(c4ccccc4)C(=O)C3N2Nc2ccccc2)cc1OCc1ccccc1 (stereo not given)	0.12	0.748	0.206	1.1	1.51	1.48	1.15	0.0678 (inactive)	1.64	0.0515	1.57	-0.177 (inactive)	1.3 (inactive)	0.25 (inactive)	3.53	-1.2 (inactive)	0.104	0.88	1.03	0.0386
CC(C)CN1C(=O)[C@@]2(c3ccc([N+](=O)[O-])cc3)CC(=O)N(CC34CC5CC(CC(C5)C3)C4)[C@@H]2c2ccc(CO)cc21	0.311	-1.76	-0.186	-0.34	-0.602	0.251	-0.594	0.0918 (inactive)	0.0959	-0.0994	-0.297	0.275 (inactive)	0.0569 (inactive)	-1.32 (inactive)	0.295	-1.55 (inactive)	-0.239	-1.21	-0.506	-0.256
C=CCOC(=O)[C@@H]1[C@H]2C(=O)O[C@H](c3ccccc3)[C@H](c3ccccc3)N2[C@H](c2ccc(OCCOC(=O)[C@H]3C[C@H]4C(=O)N[C@@H](CC(C)C)C(=O)N4[C@H]3c3ccc(O)cc3)cc2)[C@@]12C(=O)Nc1ccc(I)cc12	0.054	1.42	0.0333	0.868	0.718	0.535	1.35	-0.477 (inactive)	0.496	-0.0994	1.54	0.157 (inactive)	1.11 (inactive)	2.65 (inactive)	2.75	0.574 (inactive)	-0.0229	1.81	1.06	0.0582
COCCCNC(=O)[C@@]1(Sc2ccc(C)cc2)CC(=O)N(Cc2cc(C(F)(F)F)cc(C(F)(F)F)c2)[C@@H]1c1ccc(CO)cc1	0.0028	0.525	-0.144	-0.29	0.0762	1.22	0.875	-0.42 (inactive)	-0.168	0.213	1.54	-0.157 (inactive)	-1.51 (inactive)	-1.11 (inactive)	1.46	-0.296 (inactive)	-0.0927	1.6	0.715	-0.0531
C=CCC(OC(C)=O)[C@@H]1[C@@H](N(Cc2ccc(-c3ccccc3)cc2)C(=O)c2cccc3ccccc23)c2cc(OCCCO)ccc2N1C(=O)Cc1ccc2ccccc2c1 (stereo not given in full)	-0.144	0.407	-0.0445	0.237	-0.101	-0.278	-0.621	-0.873 (inactive)	-0.0377	0.154	-0.419	-0.554 (inactive)	-0.691 (inactive)	-0.311 (inactive)	0.95	0.153 (inactive)	-0.0407	0.514	-0.377	-0.123
CCCN1C(=O)[C@]2(Cc3ccccc3)N=C(c3ccc(OCCCO)cc3)O[C@@H]2c2ccccc21	0.224	1.12	-0.0226	0.347	0.415	0.305	1.3	-0.355 (inactive)	0.195	-0.198	1.54	-0.128 (inactive)	-1.88 (inactive)	0.585 (inactive)	3.26	1.05 (inactive)	-0.0159	1.74	1.13	-0.0605
